Hits are enriched below; roughly 4.5% of the tested compounds scored in any of these assays.
Rce1 inh: blocks yeast Ras-converting enzyme. Q03530. AID 2563. calls only. 290,000 tested, 0.27% active. yeast membranes, quenched prenylated peptide cleavage fluorescence;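 active = fall in fluorescence gain of 50% or more versus controls, with final raw signal at or below 3038400; inconclusive = same 50% fall but final raw signal above 3038400; inactive = fall in fluorescence gain under 50%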;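 note: plate controls were neutral control wells for no effect and wells lacking membranes for full effect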
GRK2 inh: human GRK2 inhibition via aptamer displacement. bead flow cytometry, FAM-aptamer displacement from GRK2. inhibition of aptamer binding, % at 10 µM. 330,000 tested, 0.59% active. AID 488847;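 active = inhibition of aptamer binding above 40%, roughly 3 SD of noise, on plates passing a quality check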;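 note: median bead fluorescence of bound FAM aptamer so fluorescent compounds give negative values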
Target sequence (P25098 whole entry, looked up): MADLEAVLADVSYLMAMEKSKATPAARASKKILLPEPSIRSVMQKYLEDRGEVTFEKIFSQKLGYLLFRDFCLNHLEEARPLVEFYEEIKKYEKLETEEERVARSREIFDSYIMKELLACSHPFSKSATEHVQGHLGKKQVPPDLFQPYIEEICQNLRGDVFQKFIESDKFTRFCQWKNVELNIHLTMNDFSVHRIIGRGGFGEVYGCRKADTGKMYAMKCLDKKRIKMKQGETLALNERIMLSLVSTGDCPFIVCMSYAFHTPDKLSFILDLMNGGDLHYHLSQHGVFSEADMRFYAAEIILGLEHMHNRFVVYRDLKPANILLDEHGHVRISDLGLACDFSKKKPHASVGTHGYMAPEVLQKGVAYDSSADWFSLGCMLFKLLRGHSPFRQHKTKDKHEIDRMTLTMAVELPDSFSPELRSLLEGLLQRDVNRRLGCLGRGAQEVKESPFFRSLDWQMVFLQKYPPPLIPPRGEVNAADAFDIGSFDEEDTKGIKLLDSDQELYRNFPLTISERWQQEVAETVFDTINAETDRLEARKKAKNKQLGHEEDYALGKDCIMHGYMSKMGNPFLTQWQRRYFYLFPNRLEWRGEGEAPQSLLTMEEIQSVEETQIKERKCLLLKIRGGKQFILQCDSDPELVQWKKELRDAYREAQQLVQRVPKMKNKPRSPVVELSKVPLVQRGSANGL
ALR inh: human ALR oxidase inhibition via reduced H2O2; P55789; purified ALR, DTT oxidation, H2O2 HRP-luminol luminescence; inhibition, % (test concentration not listed); 290,000 tested, 3.8% active;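 active = mean replicate inhibition above about 79%, with every replicate also reaching it, limit read from the data; inconclusive = only one of the two criteria met; inactive = mean below limit and not every replicate reaching it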
Rtt109 HAT inh: blocks Candida albicans Rtt109/Vps75 acetyltransferase activity; Q5AAJ8; purified Rtt109/Vps75, ThioGlo CoA-SH fluorescence, 4 h; inhibition, % at 34.9 µM; 330,000 tested, 0.16% active; AID 540336;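 active = inhibition of at least 50% in every replicate; inconclusive = best replicate reaches 50% inhibition but some replicates fall short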
Efflux pump mplx: inhibitors of Candida antifungal efflux pumps expressed in yeast. S. cerevisiae Candida pump triplex, Nile Red efflux. AID 485275. 330,000 tested, 0.44% active. inhibition, % at 10 µM;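 active = plate passing quality check with inhibition over a set limit, or well fluorescence over plate mean plus 4 SD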;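 note: Nile Red retained in pooled yeast measured as flow cytometry median fluorescence; 0% = buffer negative control and 100% = Enniatin B positive control; higher means more Nile Red kept so more efflux inhibition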
HDAC3 inhib: inhibitors of human histone deacetylase 3 | O15379 | recombinant HDAC3, fluorogenic peptide/trypsin coupled, fluorescence | inhibition, % at 8.3 µM | 320,000 tested, 0.15% active | AID 2718; in the data active = inhibition above about 26%, passing the limit was not always enough; inconclusive = no clear call, values can overlap the other calls
Starred values were filed as active, the others as inactive; i = inactive; ? = inconclusive; · = not tested or not shown; + = active, no number.

SMILES	Rce1 inh	GRK2 inh	ALR inh	Rtt109 HAT inh	Efflux pump mplx	HDAC3 inhib
CCc1oc2ccccc2c1C(=O)c1cc(Br)c(O)c(Br)c1	i	1	98*	8	0	6
O=C(O)C(Cc1ccccc1)N1C(=O)/C(=C/C=C/c2ccco2)SC1=S (stereo not drawn)	i	·	·	-3	·	·
O=C(CSc1ncc(-c2ccccc2)[nH]1)Nc1ccccc1F	i	3	12	-10	0	-3
O=C(CSc1ccc2c(c1)OCCO2)Nc1ccc2c(c1)OCO2	i	3	60	0	0	5
Cc1[nH]c2ccccc2c1CCNS(=O)(=O)c1ccc(S(N)(=O)=O)cc1	i	0	90*	-1	0	0
O=c1cc(CSc2ccc(Cl)cc2)[nH]c2[nH]n(-c3ccccc3)c(=O)c12	i	3	85*	-1	0	4
O=C(CSc1nnc(SCc2cccc3ccccc23)s1)c1ccc2c(c1)OCO2	i	3	-16	-12	0	38*
O=C(NCCCn1ccnc1)C1CCN(S(=O)(=O)c2cc([N+](=O)[O-])ccc2Cl)CC1	·	·	-24	-1	0	1
O=C(NN=C1CCCC1)c1cc(-c2ccccc2)n[nH]1	i	2	97*	10	0	?
O=C(C1CC1)N1CCN=C1SCc1ccccc1Cl	i	2	99*	2	0	0
CCn1nc(C)cc1Nc1ccccc1	i	1	61	·	0	-4
CC1Cc2ccccc2N1C(=O)COC(=O)c1ccc(Cl)c(S(=O)(=O)N2CCOCC2)c1 (stereo not drawn)	·	1	-3	0	0	11
O=C(CN1C(=O)CSc2ccc(S(=O)(=O)N3CCCCC3)cc21)NCc1ccccc1Cl	i	2	2	-6	0	-4
O=C(c1cccc(S(=O)(=O)N2CCc3ccccc32)c1)N1CCCC(C(F)(F)F)C1 (stereo not drawn)	i	4	0	10	0	0
C[n+]1ccccc1/C=C/c1ccc(C#N)cc1	i	0	-16	-1	0	12
COc1ccc(NC(=O)C(C)N2C(=O)C3CC=C(Cl)CC3C2=O)cc1 (stereo not drawn)	i	2	-3	-6	1	1
CC(=O)Nc1ccc(S(=O)(=O)NNC(=O)COc2ccc(C(C)(C)C)cc2)cc1	i	1	97*	16	0	2
CCCN(CC(=O)Nc1ccccc1C)C(=O)c1ccc(S(=O)(=O)N2CCCCCC2)cc1	i	0	-2	1	0	3
Cc1ccc(-c2nc3cnccn3c2Nc2c(C)cccc2C)o1	i	2	98*	-7	0	9
Cc1cc(=O)[nH]c(SCC(=O)Nc2ccc(C(=O)O)cc2)n1	i	1	99*	1	-1	-12
COc1ccc(C(=O)Nc2ccccc2N2CCCC2)cc1S(=O)(=O)N1CCOCC1	i	1	98*	-4	0	-6
COc1ccc(NC(=O)COC(=O)CCc2ccc(S(=O)(=O)N3CCOCC3)cc2)c(OC)c1	·	1	·	1	0	3
CCN(C[C@H]1N[C@@](CC)(C(=O)OC)[C@H]2C(=O)N(C)C(=O)[C@@H]12)S(=O)(=O)c1ccc(F)cc1	·	5	·	2	0	-1
Cc1ccc(C(=O)C2=C(O)C(=O)N(Cc3cccnc3)C2c2ccc(Cl)c(Cl)c2)o1 (stereo not drawn)	i	1	88*	7	0	8
C/C(=N\NC(=O)c1cccc(N/N=C(\C)c2ccncc2)c1)c1ccncc1	i	1	99*	-6	0	12
SMILES	Rce1 inh	GRK2 inh	ALR inh	Rtt109 HAT inh	Efflux pump mplx	HDAC3 inhib
CCOc1cc(/C=N/NC(=O)CCc2n[nH]c(=O)[nH]c2=O)ccc1O	i	0	99*	·	0	3
O=C(CCc1ccccc1)NCCSc1ccccc1	i	0	-23	4	0	1
COc1ccc(NC(=O)c2ccc3c(c2)C(=O)N(Cc2ccncc2)C3=O)cc1S(N)(=O)=O	·	6	-4	-4	0	4
N#C/C(=C\c1ccc(N2CCCCC2)o1)C(N)=O	i	3	90*	-2	0	7
CC(C)Oc1ccc(-c2nn(-c3ccccc3)cc2/C=c2\sc3ncnn3c2=O)cc1	·	0	39	·	0.9*	3
CC(=O)Nc1ccnc(-c2cccnc2)n1	i	2	-5	0	0	-5
CCOc1ccc(S(=O)(=O)N2CCC(C(=O)NCCN3CCOCC3)CC2)cc1C	i	2	-8	4	0	5
O=C1CSC(c2cccnc2)N1c1ccc(F)cc1 (stereo not drawn)	i	2	99*	·	0	5
Cc1ccc(NC(=S)Nc2cccc(-c3n[nH]c(=S)o3)c2)cc1	i	2	89*	8	0	-7
NC(=O)c1cc(S(=O)(=O)N2CCOCC2)ccc1N1CCCC1	i	0	-5	-11	0	1
COCCOc1cc(NC(=O)CS(=O)(=O)CC(=O)N(C)C)c(Cl)cc1Cl	·	0	-11	-4	0	-3
Cc1cc(C)n(Cc2ccc(NC(=O)c3ccc(COc4ccccc4Br)cc3)cc2)n1	+	0	-27	-8	0	14
CSc1nc(O)c(Nc2cccc(Cl)c2)c(=O)[nH]1	i	3	89*	10	0	-2
c1ccc(C2Nc3ccccc3C3OCCCC23)cc1 (stereo not drawn)	i	1	99*	2	0	8
Cc1nc(-c2cccc(S(=O)(=O)N3CCOCC3)c2)cs1	i	2	99*	-4	0	4
C[C@H](CO)N1C[C@H](C)[C@@H](CN(C)Cc2ccncc2)Oc2ccc(NC(=O)CCCCCC(=O)Nc3ccccc3N)cc2C1=O	·	0	-3	-2	0	90*
CCCSc1cc(NCCOC(C)=O)c([N+](=O)[O-])c2nonc12	i	0	-16	8	0	-1
COC(=O)C1=C(NC(=O)c2cccc(OC)c2)CCS1	i	0	97*	9	0	2
c1ccc(-c2cc3c(N4CCCC4)ncnc3s2)cc1	i	6	1	·	0	-4
Cc1ccc(OCC(=O)c2cc(C)n(Cc3cccs3)c2C)c([N+](=O)[O-])n1	i	2	·	1	0	-2
CC1CN(S(=O)(=O)c2ccc(C(=O)N3CCc4ccccc43)cc2)CC(C)O1 (stereo not drawn)	·	0	43	4	0	0
Cc1cc(N2C(=O)C(O)=C(C(=O)c3cccs3)C2c2ccc(F)cc2)no1 (stereo not drawn)	i	4	26	0	0	-4
COc1ccc2ncccc2c1Cc1c(OC)ccc2ncccc12	·	·	·	-7	·	·
CCN(CC)Cc1c(-c2ccccc2)[nH]c2ccc(C)cc2c1=O	i	3	97*	·	0	6
CC(=O)NC1=C(Nc2ccc(N(C)C)cc2)C(=O)c2ccccc2C1=O	i	34	100*	8	0	4
CN(C)c1ccc(N=Nc2ccc3ncccc3c2)cc1	·	·	·	-1	·	·
C/C(=N\Nc1nc2ccccc2[nH]1)c1ccc2c(c1)OCCO2	i	2	99*	32	0	?
Cc1cccc(CN2C3=NCCCN3c3ccccc32)c1	i	1	0	3	0	6
COc1ccc(Nc2c(-c3ccco3)nc3cccc(C)n23)cc1	i	0	·	-1	0	-30
Cc1c(C(=O)N2CCN(S(=O)(=O)c3ccccc3)CC2)oc2ccc(Br)cc12	·	2	·	1	0	·

Compound activity: PubChem, several laboratories
